Results taken from PubChem BioAssay (NCI).
This is part of a sample that, as a whole, favours compounds with a hit. Of some 83,000 tested, about 20% had one in any assay.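 Activity criterion: percent growth below 10, measured after cells in 96-well plates were exposed to a single compound concentration for 48 hours.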 Activity calls are given as the source filed them.

Each compound was assayed on MDA-MB-435 melanoma (assay: NCI-60 one-dose screen, 48 h (100 = growth as untreated, 0 = no growth, -100 = all killed)). Conditions: 10 µM unless noted.

Compound	growth
CCN(CC)C(=O)O/N=C(/C)c1ccccc1	104% (inactive)
C=C1C(=O)O[C@H]2[C@H]1CC/C(COC(=O)NCc1ccc(Cn3c(=O)sn(CCCl)c3=O)cc1)=C\CC[C@@]1(C)O[C@@H]21	79.4% (inactive)
COc1ccc2c(c1)sc1nc(-c3ccccc3)c(-c3cccc4ccccc34)n12	-49.4% (active)
c1ccc(-c2nnn(-c3ccccc3)n2)cc1	106% (inactive)
CC(C)N(C(=S)SSC(=S)N(C(C)C)C(C)C)C(C)C	99.6% (inactive)
Cc1ccc2c(C)c3c(ccc4ccccc43)c[n+]2c1	83.2% (inactive)
O=C(N/N=C/c1ccc([N+](=O)[O-])cc1)c1ccccc1Nc1ccnc(C(F)(F)F)c1	90.2% (inactive)
CC(C)CC1NC(=O)C(CC(C)C)N(CO)C1=O (stereo not given)	111% (inactive)
Cc1ccccc1C1CC(=O)c2ccccc2C1C (stereo not given)	91.3% (inactive)
O=C1/C(=C/N2N=C(c3ccc(Cl)cc3)CC2c2ccccc2O)SC(=S)N1c1cccc(C(F)(F)F)c1 (stereo not given)	64.6% (inactive)
CN(C)CC(=O)c1ccc2cc(Br)c3ccccc3c2c1	83.6% (inactive)
CCN(C(=O)CCl)C(C)(C)C(SSSC(c1ccc(Cl)cc1)C(C)(C)N(CC)C(=O)CCl)c1ccc(Cl)cc1 (stereo not given)	36.4% (inactive)
COc1ccc(NC(=O)Cn2c(=O)sc3c(-c4ccc(Cl)cc4)cc(-c4ccc(Cl)cc4)nc32)cc1	102% (inactive)
COc1cccc(/C=N\Nc2ccc([N+](=O)[O-])cn2)c1O	54.3% (inactive)
CCN(CC)CC(=O)Nc1c(C)cc(C(=O)NN)cc1C	101% (inactive)
